In the experiment the target is T1, GST-Nv-NF-kB (Ser allele) (Nematostella vectensis, UniProt A7UNT2 2-411).
T1 sequence: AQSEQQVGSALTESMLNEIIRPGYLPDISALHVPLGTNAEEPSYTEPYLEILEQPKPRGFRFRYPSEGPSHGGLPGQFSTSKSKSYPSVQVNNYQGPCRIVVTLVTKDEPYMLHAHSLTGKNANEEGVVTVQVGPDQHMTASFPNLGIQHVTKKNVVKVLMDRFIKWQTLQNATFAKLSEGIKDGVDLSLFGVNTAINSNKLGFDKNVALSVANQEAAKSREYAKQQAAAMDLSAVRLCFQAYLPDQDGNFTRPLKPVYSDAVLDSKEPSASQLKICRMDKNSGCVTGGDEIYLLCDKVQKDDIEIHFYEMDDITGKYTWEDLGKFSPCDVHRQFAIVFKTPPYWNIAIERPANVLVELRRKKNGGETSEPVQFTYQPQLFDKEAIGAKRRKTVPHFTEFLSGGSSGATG
As to the kind of experiment: protein-binding microarray (PBM); PBM: ~300 nM protein, 6 mM HEPES pH 7.8, 80 mM KCl, 0.5 mM EDTA, 0.5 mM EGTA, 6% glycerol, 35 ng/ul poly-dIdC, 1% milk, 1 h, room temperature; Ap Aiptasia and Nv Nematostella (sea anemones) / Co Capsaspora / Aq Amphimedon (sponge) / Dm Drosophila / Hu human; RHD is the Rel homology domain; high values mean tight binding. To be noted: dsDNA, one strand shown.
With “CCGATTAACATCAGACAACCCCCTGATGTTAATCGGGTCTTGATTCGCTTGACGCTGCTG”, the binding signal amounted to 4.56 z-score.

With “CCGATTAACATCAAGGGGGGAGATGATGTTAATCGGGTCTTGATTCGCTTGACGCTGCTG”, the binding signal came to 4.86 z-score.

“CCGATTAACATCAAAATTCCCTGTGATGTTAATCGGGTCTTGATTCGCTTGACGCTGCTG” registered a binding signal of 6.24 z-score.

“CCGATTAACATCAGGGGGGGGAATGATGTTAATCGGGTCTTGATTCGCTTGACGCTGCTG” registered a binding signal of 6.53 z-score.

“CCGATTAACATCAAGGAGTCCCCTGATGTTAATCGGGTCTTGATTCGCTTGACGCTGCTG” gave a binding signal of 5.36 z-score.

Sequence “CCGATTAACATCAGGGGGTTCACTGATGTTAATCGGGTCTTGATTCGCTTGACGCTGCTG” gave a binding signal of 4.69 z-score.

Sequence “CCGATTAACATCAGGTATTTCCATGATGTTAATCGGGTCTTGATTCGCTTGACGCTGCTG” came in with a binding signal of 1.6 z-score.

Take “CCGATTAACATCACGGAAAAACCTGATGTTAATCGGGTCTTGATTCGCTTGACGCTGCTG”: the binding signal stood at 1.31 z-score.

As for “CCGATTAACATCAAATGTGGGAATGATGTTAATCGGGTCTTGATTCGCTTGACGCTGCTG”, the binding signal is 1.31 z-score.

With “CCGATTAACATCAAGAAAATCCCTGATGTTAATCGGGTCTTGATTCGCTTGACGCTGCTG”, the binding signal amounted to 4.75 z-score.

Turning to “CCGATTAACATCAGGGGGAACACTGATGTTAATCGGGTCTTGATTCGCTTGACGCTGCTG”, the binding signal was 6.37 z-score.

Consider “CCGATTAACATCAACACTCCCCCTGATGTTAATCGGGTCTTGATTCGCTTGACGCTGCTG”, for which the binding signal is 5.61 z-score.

Sequence “CCGATTAACATCAAAAAACCCCATGATGTTAATCGGGTCTTGATTCGCTTGACGCTGCTG” returned a binding signal of 6.05 z-score.

In turn, “CCGATTAACATCAAATACCCCCCTGATGTTAATCGGGTCTTGATTCGCTTGACGCTGCTG” showed a binding signal of 6.55 z-score.

The values above are taken from publication PMC5700166.
